Assay results taken from PubChem BioAssay (EPA / NIEHS).
Results filed as inconclusive are left out. Calls of active or inactive are those of the source. Rule for the calls, unless noted: active = hit-call score of the fitted dose curve at least 0.9, where 1 is the maximum; inconclusive = response in the unintended direction; inactive = score below 0.9.

Tests used:
[1] = TOX21_p53_BLA_p2_viability: Viability Assessment in the Tox21 HCT-116 p53 Agonism Beta-lactamase Assay, Phase 2 (AID 2283591);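 note: compound exposure lasted 16 h at 37 °C; actives lower the ATP signal meaning cytotoxicity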
Summary of the method: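 HCT116 p53-bla cells, 4000/well, dosed after 5 h plating (217-fold dilution of DMSO stocks) and incubated 16 h at 37C. Viability taken as cellular ATP by CellTiter-Glo luminescence after 30 min RT; signal loss marks cytotoxicity.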

[2] = TOX21_p53_BLA_p3_viability: Viability Assessment in the Tox21 HCT-116 p53 Agonism Beta-lactamase Assay, Phase 3 (AID 2283593);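 note: cells exposed to compound for 16 h before reading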
Summary of the method: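 HCT116 cells, 4000/well, dosed 5 h after plating by pin transfer (217-fold dilution from DMSO stock) and incubated 16 h at 37C, 5% CO2. Viability read as ATP luminescence with CellTiter-Glo after 30 min at room temperature.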

[3] = biological target: Cellular tumor antigen p53 (Homo sapiens) (UniProt P04637); assay: TOX21_p53_BLA_p3_ratio: Tox21 HCT-116 p53 Agonism Beta-lactamase Assay, Ratio, Phase 3 (AID 2283596)
Summary of the method: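 HCT116 p53-bla cells (4000/well) given compound in DMSO (217-fold dilution) after 5 h, incubated 16 h at 37C. CCF4-AM substrate 2 h at room temperature; 460/530 nm emission ratio, gain fitted against DMSO.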

[4] = TOX21_p53_BLA_p4_viability: Viability Assessment in the Tox21 HCT-116 p53 Agonism Beta-lactamase Assay, Phase 4 (AID 2283597);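 note: hits lower the luminescence signal meaning cytotoxicity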
Summary of the method: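 Luminescent ATP readout (CellTiter-Glo, 30 min, room temperature) in the same wells as the p53 bla ratio. HCT116 cells were treated for 16 h at 37C with DMSO-dissolved compounds.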

[5] = biological target: Cellular tumor antigen p53 (Homo sapiens) (UniProt P04637); assay: TOX21_p53_BLA_p5_ratio: Tox21 HCT-116 p53 Agonism Beta-lactamase Assay, Ratio, Phase 5 (AID 2283599)
Summary of the method: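 HCT-116 p53-bla cells (4000/well) plated 5 h, dosed with compound (217-fold DMSO dilution) for 16 h at 37 C; CCF4-AM substrate 2 h at room temperature. Activity is the 460/530 nm emission ratio (405 nm excitation), fitted in gain-of-signal direction versus DMSO.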

[6] = TOX21_p53_BLA_p5_viability: Viability Assessment in the Tox21 HCT-116 p53 Agonism Beta-lactamase Assay, Phase 5 (AID 2283600)
Summary of the method: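 Seeded cells (4000/well) settle 5 h before compound addition. Plates then incubate 16 h at 37C, receive FRET substrate for 2 h, and finally CellTiter-Glo, with luminescence measured after a 30 min room-temperature incubation.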

[7] = biological target: Cellular tumor antigen p53 (Homo sapiens) (UniProt P04637); assay: TOX21_p53_BLA_p4_ratio: Tox21 HCT-116 p53 Agonism Beta-lactamase Assay, Ratio, Phase 4 (AID 2283601)
Summary of the method: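 HCT-116 p53 beta-lactamase reporter cells (4000/well) preincubated 5 h, then compound (217-fold dilution of DMSO stock) for 16 h at 37C. CCF4-AM substrate added 2 h at room temperature; 460/530 nm emission ratio fitted upward versus DMSO.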

[8] = CCTE_Harrill_HTTr_Viability_MCF7: CCTE's 6-hour Cell Viability Assessment for the High-Throughput Transcriptomics (HTTr) Platform, in MCF-7 cells cultured in DMEM + 10% fetal bovine serum, Harrill Lab (AID 2284010; active = hit-call score of the fitted dose curve at least 0.9, where 1 is the maximum; inactive = score below 0.9)
Summary of the method: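 Cells were dosed with chemicals in an eight-point dilution series, imaged 6 hours later for propidium iodide uptake, and the endpoint was analyzed by bidirectional fitting against DMSO as negative control.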

[9] = CCTE_Harrill_HTTr_Apoptosis_MCF7: CCTE's 6-hour Apoptosis Assessment for the High-Throughput Transcriptomics (HTTr) Platform, in MCF-7 cells cultured in DMEM + 10% fetal bovine serum, Harrill Lab (AID 2284011; active = hit-call score of the fitted dose curve at least 0.9, where 1 is the maximum; inactive = score below 0.9)
Summary of the method: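 Apoptosis in MCF-7 cells grown in DMEM with 10% fetal bovine serum was scored after a six hour exposure by high content imaging of caspase-3/7 activation (CellEvent Caspase 3/7 Green), with DMSO serving as negative control and baseline.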

[10] = CCTE_Harrill_HTTr_CellCount_MCF7: CCTE's Cell Proliferation Assessment for the High-Throughput Transcriptomics (HTTr) Platform, Harrill Lab (AID 2284012);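 note: count of Hoechst-stained nuclei per well by high-content imaging in MCF-7 cells; cells exposed to compound for six hours; intended direction is loss of nuclei count meaning fewer cells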
Summary of the method: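 Chemicals in eight-point dilution series are added to MCF-7 cells for six hours, nuclei are stained with Hoechst and imaged, and per-well nuclei counts are fitted in both directions relative to DMSO controls.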

THRA (gene 7067) = THRA (gene 7067) (UniProt P10827); assay: TOX21_TRA_COA_Antagonist_Followup_ratio: Tox21 Thyroid Hormone Receptor alpha Antagonism through Coactivator Recruitment Follow-Up Assay, Ratio (AID 2283953)
Summary of the method: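 520:495 nm emission ratio (excitation 340 nm) reports fluorescein-SRC-2 peptide recruitment to GST-TRα LBD by TR-FRET with Tb anti-GST antibody. Values were normalized to DMSO (0%) and T3 control wells (100%); loss of signal indicated antagonism.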

THRB (gene 7068) [11] = biological target: THRB (gene 7068) (UniProt P10828); assay: TOX21_TRB_BLA_Antagonist_Followup_ratio: Tox21 Thyroid Hormone Receptor beta Antagonism Beta-lactamase (BLA) Follow-Up Assay, Ratio (AID 2283958)
Summary of the method: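 HEK293T TRb-bla (GAL4 DBD + hTRβ LBD), 2% cs-FBS phenol red-free DMEM, 5 h attach; cpds 11-pt triplicate, 18 h 37C; CCF4-AM 2 h RT; 460/530 ratio vs DMSO; CellTiter-Glo viability same wells.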

[12] = TOX21_TRB_BLA_Antagonist_Followup_viability: Viability Assessment in the Tox21 Thyroid Hormone Receptor beta Antagonism Beta-lactamase (BLA) Follow-Up Assay (AID 2283961)
Summary of the method: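 In the same wells as the reporter read, cell health was gauged by CellTiter-Glo ATP luminescence, with signal loss indicating reduced viability. Cells had been exposed to test compounds for 18 h.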

THRB (gene 7068) [13] = biological target: THRB (gene 7068) (UniProt P10828); assay: TOX21_TRB_COA_Antagonist_Followup_ratio: Tox21 Thyroid Hormone Receptor beta Antagonism through Coactivator Recruitment Follow-Up Assay, Ratio (AID 2283967)
Summary of the method: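 Cell-free TR-FRET: GST-TRb LBD (5.0 nM) with fluorescein-SRC-2 peptide (200 nM) and Tb anti-GST antibody (2 nM), 0.10% BSA. 520:495 nm emission ratio normalized to DMSO (0%) and T3 (100%).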

[14] = TOX21_TR_RXR_BLA_Antagonist_Followup_viability: Viability Assessment in the Tox21 Thyroid Hormone Receptor beta Retinoid X Receptor alpha (RXRa) Antagonism Beta-lactamase (BLA) Follow-Up Assay (AID 2283979)
Summary of the method: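 RXRa-bla HEK293T cells (2,500/well, phenol red-free DMEM, 2% charcoal-stripped FBS) were attached 5 h, then exposed to compounds at 11 concentrations in triplicate for 16 h at 37C. Viability measured by CellTiter-Glo ATP luminescence, bidirectional fitting versus DMSO.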

Measured: outcome

Cellular tumor antigen p53 (Homo sapiens), sequence (P04637 whole entry, looked up): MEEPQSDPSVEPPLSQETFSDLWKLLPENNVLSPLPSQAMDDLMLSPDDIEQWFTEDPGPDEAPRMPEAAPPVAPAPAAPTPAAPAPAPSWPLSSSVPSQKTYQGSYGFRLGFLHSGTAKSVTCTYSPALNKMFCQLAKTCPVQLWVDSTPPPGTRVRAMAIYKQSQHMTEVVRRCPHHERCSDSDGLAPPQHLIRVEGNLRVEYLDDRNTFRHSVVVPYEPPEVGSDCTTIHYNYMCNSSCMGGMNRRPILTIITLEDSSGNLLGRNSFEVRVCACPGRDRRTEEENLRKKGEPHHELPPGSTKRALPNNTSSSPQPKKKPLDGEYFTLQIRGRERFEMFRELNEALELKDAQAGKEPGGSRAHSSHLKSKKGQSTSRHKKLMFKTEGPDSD
THRB (gene 7068), sequence (P10828 whole entry, looked up, the tested form may be a part): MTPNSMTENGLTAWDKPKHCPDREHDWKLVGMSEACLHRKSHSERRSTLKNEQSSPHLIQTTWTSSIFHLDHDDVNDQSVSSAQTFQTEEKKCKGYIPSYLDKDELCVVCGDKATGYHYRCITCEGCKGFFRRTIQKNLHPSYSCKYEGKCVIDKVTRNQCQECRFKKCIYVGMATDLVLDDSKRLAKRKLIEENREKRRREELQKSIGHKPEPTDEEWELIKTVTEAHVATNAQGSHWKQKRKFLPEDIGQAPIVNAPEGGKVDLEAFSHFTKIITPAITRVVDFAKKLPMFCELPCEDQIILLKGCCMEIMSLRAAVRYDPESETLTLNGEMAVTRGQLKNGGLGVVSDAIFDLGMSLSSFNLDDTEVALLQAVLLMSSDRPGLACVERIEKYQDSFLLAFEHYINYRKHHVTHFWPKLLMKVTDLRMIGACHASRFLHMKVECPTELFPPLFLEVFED
THRA (gene 7067), sequence (P10827 whole entry, looked up, the tested form may be a part): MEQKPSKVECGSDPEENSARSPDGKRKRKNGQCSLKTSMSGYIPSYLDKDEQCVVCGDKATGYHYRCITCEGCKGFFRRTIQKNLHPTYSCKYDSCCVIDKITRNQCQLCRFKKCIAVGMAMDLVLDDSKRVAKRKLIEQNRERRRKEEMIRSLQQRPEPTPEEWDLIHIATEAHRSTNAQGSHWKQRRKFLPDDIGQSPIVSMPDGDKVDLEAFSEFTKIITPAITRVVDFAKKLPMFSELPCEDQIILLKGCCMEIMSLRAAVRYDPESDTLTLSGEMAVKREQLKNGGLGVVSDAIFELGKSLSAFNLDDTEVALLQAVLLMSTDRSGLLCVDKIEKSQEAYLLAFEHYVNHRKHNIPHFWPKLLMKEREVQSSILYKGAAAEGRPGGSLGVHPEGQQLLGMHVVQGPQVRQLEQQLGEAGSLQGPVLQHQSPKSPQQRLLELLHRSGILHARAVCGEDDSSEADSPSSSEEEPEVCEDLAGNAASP

CC(=O)N1C[C@H](O)C[C@H]1C(=O)O
inactive: [1] | [2] | [3] | [4] | [5] | [6] | [7]

NS(=O)(=O)c1cc(C2(O)NC(=O)c3ccccc32)ccc1Cl (stereo not given)
inactive: [1] | [2] | [3] | [4] | [5] | [6] | [7]

C=C1CC2C3CCC4=CC(=O)C=C[C@]4(C)[C@@]3(F)[C@@H](O)C[C@]2(C)[C@@]1(O)C(=O)COC(C)=O (stereo not given in full)
inactive: [1] | [2] | [3] | [4] | [5] | [6] | [7]

O=C(O)c1ccc(Cl)c(Cl)c1
inactive: [1] | [2] | [3] | [4] | [5] | [6] | [7]

Cc1nc(C)c(C)nc1C
inactive: [1] | [2] | [3] | [4] | [5] | [6] | [8] | [9] | [10]

CCOC(=O)c1cccnc1
inactive: [1] | [2] | [3] | [4] | [5] | [7]

C[C@H](CCC(=O)O)[C@H]1CC[C@H]2[C@@H]3[C@H](O)C[C@@H]4C[C@H](O)CC[C@]4(C)[C@H]3C[C@H](O)[C@]12C
inactive: [1] | [2] | [3] | [4] | [5] | [6] | [7]

C[C@@H]1C[C@H]2[C@@H]3CCC4=CC(=O)C=C[C@]4(C)[C@@]3(Cl)[C@@H](O)C[C@]2(C)[C@@]1(OC(=O)c1ccco1)C(=O)CCl
inactive: [1] | [2] | [3] | [4] | [5] | [6] | [7] | THRA (gene 7067) | THRB (gene 7068) [11] | [12] | THRB (gene 7068) [13] | [14]

O=C(/C=C/c1cccc(F)c1)NC1CC1
inactive: [1] | [2] | [3] | [4] | [5] | [6] | [7]

CC(C)[N+](C)(C)CC(O)COc1cccc2ccccc12 (stereo not given)
inactive: [1] | [2] | [3] | [4] | [5] | [6] | [7]

O=S(=O)(O)c1ccc2c(N=Nc3ccc(S(=O)(=O)O)c4ccccc34)c(O)c(S(=O)(=O)O)cc2c1
inactive: [1] | [2] | [3] | [4] | [5] | [6] | [7]

[O]=[Bi]
inactive: [1] | [2] | [3] | [4] | [5] | [6] | [7]
